For 22 molecules, fluorescence response results are on record in PubChem BioAssay AID435000 (NMMLSC, 2010).

Molecules are shown by their SMILES. The list shows a part of the results. A number with no mark means an inactive call.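 Rule for the calls: active = fluorescence response below 15%; inactive = the rest.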

The assay in a line: yeast superoxide dye artefact check – S. cerevisiae BY4741, flow cytometry, artefact control for yeast caloric restriction mimetic project (AID 435000).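 Note: percent of the mean fluorescence averaged over all compound wells on the plate; lower means stronger quenching of DHE signal or ROS scavenging.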 The following applies: S. cerevisiae BY4741, DHE fluorescence, at 10 µM, hits give low values. On the technique in general: A flow cytometer gives signals particle by particle.
Take `Cc1ccc(-c2nc(CSCC(=O)NC3CCN(Cc4ccccc4)CC3)c(C)o2)cc1`: the fluorescence response was 94.6%.

With `O=C(CSc1ccc(-c2ccc(-n3cccn3)cc2)nn1)Nc1ccc([N+](=O)[O-])cc1`, the fluorescence response is 88.8%.

With `Cc1ccc(NC(=O)Cn2nc(C)c3ccccc3c2=O)c(C)c1`, the fluorescence response is 110%.

Consider `CCn1c2ccccc2c2cc(CC(N)=O)ccc21`, for which the fluorescence response is 105%.

Consider `Cc1ccc(-c2nn(C(C)(C)C)c3ncnc(N)c23)cc1`, for which the fluorescence response was 99.5%.

With `CC1CCCN(S(=O)(=O)c2ccc(C(=O)Nc3nnc(-c4ccncc4)o3)cc2)C1` (configuration not stated), the fluorescence response was 109%.

Turning to `O=C(Nc1ccc(Br)cn1)c1ccc([N+](=O)[O-])cc1Cl`, the fluorescence response is 94%.

Take `COc1ccc(NC(C)=O)cc1NC(=O)CN1CCN(c2ccccn2)CC1`: the fluorescence response is 96.8%.

Consider `O=C(Nc1ccccc1N1CCCC1)c1ccc2ccccc2c1`, for which the fluorescence response is 103%.

`NC(=S)Nc1c(Cl)cccc1Cl`: the fluorescence response is 97.4%.

Regarding `CCN(CC)c1ccc(NC(=O)CN2CCN(c3ccccn3)CC2)cc1`, the fluorescence response was 95.7%.

Take `Cc1ccc(C23CC4CC(CC(C(=O)NCC(=O)O)(C4)C2)C3)cc1`: the fluorescence response was 94.6%.

For the molecule `CC(=O)NC1=NN(C(C)=O)C(C)(CCS(=O)(=O)c2ccc(Cl)c(Cl)c2)S1` (configuration not stated), the fluorescence response was 112%.

For `Cc1cc(=O)n2[nH]c(-c3cccc(Cl)c3)cc2n1`, the fluorescence response was 92.6%.

Turning to `Cc1cc2oc(C(=O)Nc3c(C)n(C)n(-c4ccccc4)c3=O)c(C)c2cc1Cl`, the fluorescence response was 95.3%.

For the molecule `Cc1cc(C(F)F)n2nc(C(=O)Nc3ccc(S(=O)(=O)NC45CC6CC(CC(C6)C4)C5)cc3)nc2n1`, the fluorescence response is 104%.

With `CN1CCN(c2cc3c(cc2F)c(=O)c(C(=O)O)cn3CCF)CC1`, the fluorescence response was 100%.

Consider `CC(C)NC(=O)/C(C#N)=C\c1ccc(N(C)C)c(Br)c1`, for which the fluorescence response was 92.3%.

For the molecule `CCn1c2ccccc2c2cc(NC(=O)CNC)ccc21`, the fluorescence response is 112%.

For the molecule `COc1cccc(NC(=O)NCCN2CCCCC2)c1`, the fluorescence response is 93.8%.

As to `Cn1c(Nc2ccccc2)cc(=O)n(C)c1=O`, the fluorescence response is 113%.

Regarding `CNC(=O)c1cccc2nc3ccccc3nc12`, the fluorescence response is 105%.
